# From PubChem BioAssay
# Shown are actives, neighbours in structure and some others; about 7.2% of the full set was active somewhere.
# MARV entry inh: qHTS for inhibitors of binding or entry into cells for Marburg Virus; Marburg virus pseudotyped entry inhibition, cell reporter; Potency, µM (series often up to 37.8 µM), usual class: inhibitors; 300,000 compounds, 1.8% hits; calls by dose curve; tested in HEK293 cells
# Sm TGR block: qHTS Assay for the Inhibitors of Schistosoma Mansoni Peroxiredoxins | Schistosoma mansoni thioredoxin glutathione reductase (TGR), Q962Y6 | purified TGR, DTNB reduction, TNB absorbance 405 nm | Potency, µM (titrated, usually from 114 µM), most hits filed as inhibitors | 360,000 compounds, 3% hits; further: nearly all actives have a fitted effect of over 60% in size
#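 Kinetic colorimetric format: TGR-catalysed, NADPH-driven DTNB reduction monitored via TNB absorbance. Enzyme dispensed at 20 nM; compound exposure 15 min at room temperature before reaction start.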
# HCV inhibitor: qHTS Assay for Inhibitors of Hepatitis C Virus (HCV). Huh7.5.1 HCVcc-Cre infection, luciferase reporter, 44 h. Potency, µM (titrated, usually from 41.8 µM), hits mostly inhibitors. 340,000 compounds, 3.4% hits. AID 651820, 2012
#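 Infectious HCVcc-Cre (~0.5 moi) was added to cells just after compound, with cells seeded 4 h earlier at 1,000 per well. Luciferase activity after 44 h culture reported infection; substrate was incubated 15 min at room temperature before reading.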
# FMDV inh: High Throughput Screening for Foot and Mouth Disease Virus Antivirals; Potency, µM (doses to about 57.9 µM), most hits filed as inhibitors; 410,000 compounds, 1.2% hits; FMDV antiviral cell-based qHTS; calls by dose curve; tested in HEK293T cells; further: read-out not given here; nearly all actives have a fitted effect of over 45% in size
# Lassa entry inh: qHTS for Inhibitors of binding or entry into cells for Lassa Virus | Potency, µM (doses to about 37.9 µM), most hits filed as inhibitors | 300,000 compounds, 1.2% hits | Lassa virus pseudotype entry inhibition, cell reporter; calls by dose curve; tested in HEK293 cells; further: nearly all actives have a fitted effect of over 50% in size
# RE007 growth inh: qHTS Assay for Inhibitors of the HIV-1 protein Vpr; Potency, µM (top dose mostly 92.2 µM), usual class: inhibitors; S. pombe RE007 Vpr strain, BacTiter-Glo ATP luminescence, 24 h; AID 651644, 2012; 360,000 compounds, 0.21% hits; active means well fitted falling curve with a large enough effect; inconclusive means small, poorly fitted or top-dose-only effect; inactive means no such curve, though single readings can be large or run the other way; further: nearly all actives have a fitted effect of over 50% in size
#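 Fission yeast RE007 carrying one integrated HIV-1 vpr copy, seeded at OD 0.01 in PMG+AL medium with 23 nL pinned compound. Grown 24 h at 30 degrees; viability read by BacTiter-Glo luminescence after 5 min.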
# Hits are given with their value; i = inactive; ? = inconclusive; nt = no result shown. Unless noted, the call rests on the fitted dose curve; in most records, active means well fitted curve in the direction sought with a large enough effect; inconclusive means small, poorly fitted or top-dose-only effect, or another doubt; inactive means no such curve, though single readings can be large; an effect the other way counts as inactive or inconclusive.
SMILES,MARV entry inh,Sm TGR block,HCV inhibitor,FMDV inh,Lassa entry inh,RE007 growth inh
CCN1CCN(c2ncc3c(n2)CCN(Cc2sccc2C)C3)CC1,nt,i,nt,i,i,nt
COc1cc(NC(=O)c2ccc(C)cc2)c(OC)cc1NC(=O)CN1CCCCC1,i,i,?,i,i,i
CCCN1CCN(C(=O)C2CCN(c3nnc(C)c4c(C)n(-c5ccc(C)cc5)nc34)CC2)CC1,nt,i,2.2µM,i,nt,i
CN(C)CCCN(C(=O)c1ccc(S(=O)(=O)N(C)C2CCCCC2)cc1)c1nc2ccc(F)cc2s1,?,i,i,i,?,i
C=C(C)C(O)Cc1c(OC)ccc(C(=O)/C=C/c2ccc(O)cc2)c1O (centres undefined),nt,nt,?,i,nt,i
N#Cc1c(NC(=O)COC(=O)c2ccc(O)cc2O)sc2c1CCC2,nt,i,7.08µM,i,nt,i
C=CCc1ccc(OCc2ccc(C(=O)O)o2)c(OC)c1,?,?,i,14.1µM,?,i
CC(=O)C1=C(c2cccc([N+](=O)[O-])c2)N(C(C)=O)n2c(C)nnc2S1,?,22.4µM,?,?,?,i
N#Cc1cc2c(nc1SCC(=O)Nc1sc3c(c1C#N)CCC3)CCC2,i,?,i,i,?,i
COCCN1CCCC(CNCc2cn(C)nc2-c2ccc(Oc3ccccc3)cc2)C1 (centres undefined),nt,i,14.1µM,i,nt,i
CCN(C(=O)Nc1cn(CC(C)C)c(=O)c2ccccc12)c1cc(C)ccc1C,nt,i,nt,i,i,nt
CCC12CN3CC(C)(CN(C1)C3c1c[nH]c3ccccc13)C2=O (centres undefined),i,i,nt,i,i,nt
COc1ccc(-c2ccc(C#N)c(SCC(=O)Nc3sc4c(c3C#N)CCC4)n2)cc1OC,?,i,?,i,14.6µM,i
CCn1c(=O)n(CC)c2cc(N3CCCC3)c(NC(=O)c3ccccc3F)cc21,?,i,12.6µM,i,?,i
COCCCNC(=O)c1ccc(-c2nc(CS(=O)(=O)c3ccc(C)cc3)c(C)o2)cc1,nt,25.1µM,nt,i,i,nt
Cc1cc(NS(=O)(=O)c2ccc(NC(=S)NC(=O)c3ccc(Br)cc3)cc2)no1,i,50µM,i,i,i,i
COc1ccc(-c2nnc(SCC(=O)NCCc3ccc(OC)c(OC)c3)nc2-c2ccc(OC)cc2)cc1,i,i,nt,i,i,nt
CC1CCc2c(sc(NC(=O)CSc3ncn[nH]3)c2C#N)C1 (centres undefined),nt,i,11.2µM,?,nt,i
O=C(/C=C/c1ccccc1)CC(=O)c1ccccc1O,i,i,11.2µM,i,i,i
C=C[C@@H]1c2c(F)cccc2N(S(=O)(=O)c2ccc(C)cc2)[C@H](c2ccc(OC(C)=O)cc2)C1(C#N)C#N,nt,i,22µM,i,nt,i
COc1cc(C(=O)NC(=S)Nc2ccc3c(c2)C(=O)N(C)C3=O)cc(OC)c1OC,i,i,10µM,?,i,nt
COc1ccc(Cl)cc1C(=O)Nc1ccccc1N1CCCCC1,nt,i,11.2µM,?,nt,i
N=C1SCC(=O)N1c1ncc(Cc2cccc(Cl)c2)s1,i,i,?,?,i,17.8µM
CC(C)N1C(=O)CC(Nc2ccc(N3CCOCC3)cc2)C1=O (centres undefined),i,35.5µM,i,i,i,i
Cc1ccc(C)c(N2CCN(c3nccn4nc(-c5ccc(Br)cc5)cc34)CC2)c1,i,i,nt,i,i,nt
SMILES,MARV entry inh,Sm TGR block,HCV inhibitor,FMDV inh,Lassa entry inh,RE007 growth inh
COc1ccc2c(c1)c1c(c(=O)n(-c3ccccc3)c(=O)n1CC(=O)Nc1ccc(C)c(C)c1)n2C,nt,i,nt,i,i,nt
CCC(NC(=O)C(C)NC)C(=O)N1CCCC1C(=O)NC1CCCc2ccccc21 (centres undefined),nt,32µM,i,i,nt,i
COc1ccc(-c2nc(-c3ccc4c(c3)OCO4)[nH]c2-c2ccc(OC)cc2)cc1,?,i,8.91µM,?,?,i
O=C1CCCC=C1[C@@H](O)CCOC(c1ccccc1)(c1ccccc1)c1ccccc1,i,nt,nt,nt,nt,nt
COC(=O)[C@H]1[C@H](CCc2ccccc2)NC(=O)N(Cc2ccccc2)[C@H]1C,i,nt,nt,nt,?,nt
CCOc1ccccc1/C=N/Nc1ccnc(=O)[nH]1,?,i,11.2µM,i,?,i
COc1ccc(N2CCN(C(=O)C3CCCN(S(=O)(=O)c4ccc(F)cc4)C3)CC2)cc1 (centres undefined),i,i,?,?,i,i
COc1cc(NC(=O)CC(c2cccs2)N2Cc3ccccc3C2=O)cc(OC)c1OC (centres undefined),nt,i,nt,i,i,nt
CCNc1nc2c(c(=O)[nH]c(=O)n2C)n1CC(O)COc1ccc(Cl)cc1Cl (centres undefined),nt,i,nt,?,?,nt
NNC(=S)Nc1ccc(S(=O)(=O)N2CCOCC2)cc1,nt,i,i,i,nt,i
C/C(=N\Nc1nc(N)cc(Cl)n1)c1ccc(F)cc1,nt,i,?,i,nt,i
CN(C)S(=O)(=O)Oc1ccc(Cl)cc1C(=O)Nc1cccc(C(F)(F)F)c1,i,i,11.2µM,i,i,i
Cc1ccc(-n2nc3c(N4CCC(C(=O)N5CCCCCC5)CC4)nnc(C)c3c2C)cc1,nt,i,i,i,nt,i
CC(=O)OC[C@H]1O[C@H](CCON=C(C)CCC(=O)OC[C@H]2O[C@H](C#Cc3ccccc3)C=C[C@H]2Oc2ccc(C)cc2)C=C[C@H]1OC(C)=O,i,nt,nt,nt,nt,nt
CC(C)Cn1c(-c2ccc(S(=O)(=O)N3CCCC3)cc2)csc1=Nc1ccccc1,i,i,nt,i,?,nt
COc1ccc(-c2coc3ncnc(N)c23)cc1,nt,nt,nt,nt,i,nt
c1ccc2c3c([nH]c2c1)-c1[nH]ncc1CC3,i,i,i,i,?,i
Cn1nc(-c2ccc(Cl)cc2)c2cc(C(=O)NCCCN3CCCC3)sc21,nt,i,13µM,i,nt,i
c1ccc2nc(-c3ccc(N4CCOCC4)cc3)ccc2c1,2.3µM,i,?,i,3.7µM,i
N#Cc1c(NC(=O)CCCC(=O)O)sc2c1CCCCC2,1.16µM,i,i,i,8.2µM,i
CN(C)C(=O)c1ccc(-c2ccc3ncnc(N4CCC(C(=O)O)CC4)c3c2)cc1,nt,nt,nt,i,nt,nt
Nc1nonc1-n1nnc(C(=O)N/N=C/c2ccc(Br)cc2)c1CSC1=NCCS1,i,i,?,i,?,i
CC(=O)Nc1ccc(/C=C/c2nc(-c3ccccc3O)n(-c3ccccc3)n2)cc1,i,i,nt,i,?,nt
CCC(NC(=O)c1ccc2nc(Cc3ccc(OC)cc3)oc2c1)c1ccncc1 (centres undefined),nt,i,i,20µM,nt,i
CCn1c(=O)cc(SCC(=O)N2CCN(Cc3ccc4c(c3)OCO4)CC2)c2ccccc21,i,i,?,39.8µM,i,i
CCOC(=O)C1(C)CCN1C(=O)c1ccccc1 (centres undefined),nt,nt,nt,i,nt,i
COC1=C(C(=O)c2ccccc2)C(=O)[C@@]2(CC=C(C)C)C[C@@H]([S+](=O)([O-])c3ccccc3)C(C)(C)[C@@]1(CC=C(C)C)C2=O,i,nt,nt,nt,?,nt
